{
  "source": "PubChem BioAssay AID489037",
  "about": "(National Center for Advancing Translational Sciences (NCATS), 2010)",
  "note": "Where “and” joins values, the source holds several entries; their conditions need not be identical. Equal entries are not always repeated. Results filed as inconclusive are left out. Some structures have more than one record in an assay (separate samples or runs), and their calls can disagree. Calls of active or inactive are those of the source. The call rests on the fitted dose curve; in most records, active means well fitted inhibition curve with a large enough effect; inconclusive means small, poorly fitted or top-dose-only effect, or effect the other way; inactive means no such curve, though single readings can be large or run the other way.",
  "data": [
    {"biological_target": "Nuclear receptor ROR-gamma (Mus musculus) (UniProt P51450)", "sequence (P51450 whole entry, looked up, the tested form may be a part)": "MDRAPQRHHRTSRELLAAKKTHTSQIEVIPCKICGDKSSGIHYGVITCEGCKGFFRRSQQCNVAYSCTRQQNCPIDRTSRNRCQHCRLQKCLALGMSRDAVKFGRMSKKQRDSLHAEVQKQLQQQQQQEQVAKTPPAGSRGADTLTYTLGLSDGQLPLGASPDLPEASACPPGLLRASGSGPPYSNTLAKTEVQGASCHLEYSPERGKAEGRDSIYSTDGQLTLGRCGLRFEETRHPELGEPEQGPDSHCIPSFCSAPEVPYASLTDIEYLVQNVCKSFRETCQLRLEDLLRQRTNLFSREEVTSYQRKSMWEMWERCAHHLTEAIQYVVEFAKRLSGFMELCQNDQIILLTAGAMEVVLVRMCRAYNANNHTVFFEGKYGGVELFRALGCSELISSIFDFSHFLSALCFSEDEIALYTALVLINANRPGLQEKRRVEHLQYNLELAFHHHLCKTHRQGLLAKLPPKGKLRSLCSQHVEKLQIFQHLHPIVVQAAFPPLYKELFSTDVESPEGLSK", "test": "Secondary confirmation assay for inhibitors of ROR gamma transcriptional activity", "conditions": "Drosophila S2 Gal4-RORgamma UAS-luciferase reporter, 20 h; series mostly up to 92.2 µM; activity change, negative = inhibition: at the top concentration", "description": "NIH Molecular Libraries Probe Production Network [MLPCN] NIH Chemical Genomics Center [NCGC] MLPCN Grant: R03 DA026211-01 Assay Provider: Dan Littman, New York University Keywords: NIH Roadmap, MLPCN, MLI, MLSMR, qHTS, NCGC, qHTS, nuclear hormone receptor, retinoic acid-related orphan receptor, ROR gamma Assay Overview: The retinoic acid-related orphan receptor (ROR) gamma is a transcription factor that has a central role in the differentiation of Th17 cells, a subset of T helper cells that secrete the inflammatory cytokines IL-17, IL-17F, and IL-22. Th17 cells have been implicated in graft versus host disease, autoimmune disease and asthma. ROR gamma is induced in naive T helper cells in the presence of TGF-beta combined with IL-6, IL-21, or IL-23, and thereafter directs the expression of the Th17 lineage cytokines. To study the mechanism of action of ROR gamma, an insect cell-based assay was screened. This Drosophila Schneider cell line was stably transfected with two vectors: a gene expressing a fusion of the Gal4 DNA binding domain and ROR gamma transactivation domain under the control of the metallothionine promoter and a Photinus luciferase reporter regulated by the Gal4 binding site enhancer, UAS. […] Small molecule inhibitors of ROR gamma activity are detected by a decrease in luciferase reporter activity.\nAssay Protocol Summary: For screening, 600 cells in 4 uL/well were dispensed into white solid 1536-well plates (Grenier) using a solenoid-based dispenser. Following transfer of 23 nL compound or DMSO vehicle by a pin tool, the plates were incubated 1 hr at ambient temperature, and 1 uL/well copper sulfate (700 uM final concentration) was added. The plates were centrifuged 15 s at 1000 RPM and incubated 20 hr at ambient temperature. After addition of 1.5 uL Photinus luciferase detection reagent, the plates were incubated 10 min at ambient temperature and then read by an ViewLux (Perkin Elmer) to detect luminescence. Keywords: NIH Roadmap, MLPCN, MLI, MLSMR, qHTS, NCGC, qHTS, nuclear hormone receptor, retinoic acid-related orphan receptor, ROR gamma", "values": [
      {"smiles": "COc1ccccc1C(CC(=O)Nc1ccc(F)cc1)c1ccccc1", "note": "(stereo not given)", "activity change, negative = inhibition": "-21% (inactive)"},
      {"smiles": "COc1cc(O)c(C(CC(=O)N(C)c2cccc(C)c2)c2ccc3c(c2)OCO3)c(OC)c1", "note": "(stereo not given)", "activity change, negative = inhibition": "-23.4% (inactive)"},
      {"smiles": "COc1cc(O)c(C(CC(=O)N2CCCC(COc3ccc(F)cc3)C2)c2ccc3c(c2)OCO3)c(OC)c1", "note": "(stereo not given)", "activity change, negative = inhibition": "-4.08% (inactive)"},
      {"smiles": "O=C(NC(=S)Nc1nc(-c2ccccc2)cs1)c1cccnc1", "Potency": "5.12 µM (active)"},
      {"smiles": "CCOC(=O)C1CCN(CC(=O)Nc2cc(C)nn2-c2nc3ccccc3s2)CC1", "Potency": "5.75 µM (active)"},
      {"smiles": "Cc1cccc(-c2nc3cc(NC(=O)C4CCCO4)ccc3o2)c1", "note": "(stereo not given)", "Potency": "0.724 µM (active)"},
      {"smiles": "COc1cc(O)c(C(CC(=O)N2CCCCC2C)c2ccc3c(c2)OCO3)c(OC)c1", "note": "(stereo not given)", "Potency": "25.7 µM (active)"},
      {"smiles": "COc1cc(O)c(C(CC(=O)N2CCC(C)CC2)c2ccc(C)cc2)c(OC)c1", "note": "(stereo not given)", "Potency": "14.4 µM (active)"},
      {"smiles": "COc1cc(OC)c(C(CC(=O)N2CC(C)CC(C)C2)c2ccc3c(c2)OCO3)c(OCC(N)=O)c1", "note": "(stereo not given)", "Potency": "11.5 µM (active)"},
      {"smiles": "Cc1cc(C)n(-c2nc(SCC(=O)O)c3c4c(sc3n2)CCCC4)n1", "Potency": "9.11 µM (active)"},
      {"smiles": "CCOc1cccc(-c2cc(-c3n[nH]c(=S)n3CC)c3ccccc3n2)c1", "Potency": "2.29 µM (active) and 1.82 µM (active)"},
      {"smiles": "CC1CCCN(C(=O)CC(c2ccc3c(c2)OCO3)c2ccc(O)cc2O)C1", "note": "(stereo not given)", "activity change, negative = inhibition": "-7.31% (inactive)"},
      {"smiles": "COc1ccccc1CNC(=O)[C@@H](NC(=O)C1CCN(C(=O)[C@@H]2CCCN2C(=O)OC(C)(C)C)CC1)C(C)C", "Potency": "12.9 µM (active)"},
      {"smiles": "O=C(CCCOc1ccccc1)Nc1nc2ccccc2[nH]1", "Potency": "7.24 µM (active)"},
      {"smiles": "COc1cc(O)c(C(CC(=O)NCC2CCCCC2)c2ccc3c(c2)OCO3)c(OC)c1", "note": "(stereo not given)", "activity change, negative = inhibition": "-24.8% (inactive)"},
      {"smiles": "COc1cc(O)c(C(CC(=O)N2CCC[C@@H](C)C2)c2ccc3c(c2)OCO3)c(OC)c1", "note": "(stereo not given in full)", "Potency": "5.12 µM (active) and 22.9 µM (active) and inactive"},
      {"smiles": "C#CCOc1cc(OC)cc(OC)c1C(CC(=O)N1CCCC(C)C1)c1ccc2c(c1)OCO2", "note": "(stereo not given)", "Potency": "9.11 µM (active)"},
      {"smiles": "COc1cc(O)c(C(CC(=O)N2CCCC(C)C2)c2cccs2)c(OC)c1", "note": "(stereo not given)", "Potency": "7.24 µM (active)"},
      {"smiles": "CC1=C(\\C=C/C(C)=C/C=C\\C(C)=C\\C(=O)O)C(C)(C)CCC1", "activity change, negative = inhibition": "-12.4% [at 20 µM] (inactive)"},
      {"smiles": "C[C@H]1O[C@@H](O[C@H]2[C@@H](O)C[C@@H](O[C@H]3[C@@H](O)C[C@H](O[C@H]4CC[C@@]5(C)[C@H](CC[C@@H]6[C@@H]5CC[C@]5(C)[C@@H](C7=CC(=O)OC7)CC[C@]65O)C4)O[C@@H]3C)O[C@@H]2C)C[C@H](O)[C@@H]1O", "Potency": "1.44 µM (active)"},
      {"smiles": "COc1cc(O)c(C(CC(=O)N2CC(C)NC(C)C2)c2ccc3c(c2)OCO3)c(OC)c1", "note": "(stereo not given)", "activity change, negative = inhibition": "-16.5% (inactive)"},
      {"smiles": "CCOC(=O)c1sc(NC(=O)c2ccc(S(=O)(=O)N(C)C)cc2)nc1C", "Potency": "0.129 µM (active)"},
      {"smiles": "COC(=O)Cn1c(CN2CCc3ccccc3C2)nc2c1c(=O)n(C)c(=O)n2C", "Potency": "6.45 µM (active)"},
      {"smiles": "COc1cc(O)c(C(CC(=O)N2CCCC(C)(C)C2)c2ccc3c(c2)OCO3)c(OC)c1", "note": "(stereo not given)", "Potency": "5.12 µM (active)"},
      {"smiles": "COc1cc(O)c(C(CC(=O)N2CCCCC2)c2ccc(C)cc2)c(OC)c1", "note": "(stereo not given)", "Potency": "32.3 µM (active)"},
      {"smiles": "COc1cc(O)c(C(CC(=O)N2CCCC(C)C2)c2ccc(-c3ccccc3)cc2)c(OC)c1", "note": "(stereo not given)", "activity change, negative = inhibition": "-26% (inactive)"},
      {"smiles": "CC(C)(C)c1ccc(-c2noc(CCC(=O)Nc3cccnc3)n2)cc1", "Potency": "0.257 µM (active)"},
      {"smiles": "COc1cc(O)c(C(CC(=O)N2CCCC(C#N)C2)c2ccc3c(c2)OCO3)c(OC)c1", "note": "(stereo not given)", "activity change, negative = inhibition": "-20.7% (inactive)"},
      {"smiles": "COc1cc(O)c(C(CC(=O)N2CC(C)CC(C)C2)c2ccc3c(c2)OCCO3)c(OC)c1", "note": "(stereo not given)", "Potency": "0.645 µM (active)"},
      {"smiles": "COc1cc(O)c(C(CC(=O)N2CCCC(CO)C2)c2ccc3c(c2)OCO3)c(OC)c1", "note": "(stereo not given)", "activity change, negative = inhibition": "-2.57% (inactive)"},
      {"smiles": "COc1cc(O)c(C(CC(=O)NC2CCCc3ccccc32)c2ccc3c(c2)OCO3)c(OC)c1", "note": "(stereo not given)", "activity change, negative = inhibition": "11.2% (inactive)"},
      {"smiles": "Cc1ccc(-c2cn(-c3ccccc3)c3[n+]2CCCS3)cc1", "Potency": "28.8 µM (active)"},
      {"smiles": "Cc1ccc(O)c(C(CC(=O)NC2CCCCC2)c2ccccc2)c1", "note": "(stereo not given)", "activity change, negative = inhibition": "18.9% (inactive)"},
      {"smiles": "COC(=O)c1ccc(OCC(=O)c2ccc(O)cc2O)cc1", "Potency": "0.363 µM (active)"},
      {"smiles": "COc1cc(O)c(C(CC(=O)N(Cc2ccccc2)Cc2ccccc2)c2ccc3c(c2)OCO3)c(OC)c1", "note": "(stereo not given)", "activity change, negative = inhibition": "-6.12% (inactive)"},
      {"smiles": "CCOC(=O)c1sc(NC(=O)c2cc3c(s2)CCC(C)C3)nc1C", "note": "(stereo not given)", "Potency": "0.144 µM (active)"},
      {"smiles": "COc1ccc(-c2c[n+]3c(n2-c2ccc(C)cc2)CCCCC3)cc1", "Potency": "11.5 µM (active)"},
      {"smiles": "COc1cc(O)c(C(CC(=O)N2CC(C)OC(C)C2)c2ccc3c(c2)OCO3)c(OC)c1", "note": "(stereo not given)", "Potency": "1.29 µM (active)"},
      {"smiles": "COc1cc(O)c(C(CC(=O)N2CCC(c3ccccc3)CC2)c2ccc3c(c2)OCO3)c(OC)c1", "note": "(stereo not given)", "Potency": "inactive"},
      {"smiles": "COc1cc(OC)c2c(c1)OC(=O)CC2c1ccc2c(c1)OCO2", "note": "(stereo not given)", "activity change, negative = inhibition": "11.1% (inactive)"}
    ]}
  ]
}
